Values joined by “and” are separate entries in the source; they are usually repeats but may differ in a detail not shown here. Equal values may be shown once. Results filed as inconclusive are left out. Some compounds were tested as several samples or in several runs, with calls that do not always agree. Active and inactive are the calls of the source. Rule for the calls: active = hit-call score of the fitted dose curve at least 0.9, where 1 is the maximum; inconclusive = response in the unintended direction; inactive = score below 0.9.
Experiments:
[1] = test system: turtle Androgen Receptor (AR), gene 101947425; experiment: ATG_trAR_XSP2: Attagene TRANS-FACTORIAL Multi-Species (XSP2) HepG2 Assay for turtle Androgen Receptor (AR) (AID 2283815);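 for AC50: potency for gain of reporter signal meaning activation above DMSO baseline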
In short: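 HepG2 cells transiently transfected with GAL4-UAS reporter units for chimeric NR-Gal4 receptors; 24 h dosing in presence of 3 nM 6-alpha-fluorotestosterone and 1.5 nM norgestrel. Reporter mRNA by RT-PCR and capillary electrophoresis, gain of signal versus DMSO.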

[2] = target: zebrafish Estrogen Receptor (ER1), esr1 (gene 259252) (UniProt P57717); experiment: ATG_zfER1_XSP2: Attagene TRANS-FACTORIAL Multi-Species (XSP2) HepG2 Assay for zebrafish Estrogen Receptor (ER1) (AID 2283816)
zebrafish Estrogen Receptor (ER1), esr1 (gene 259252), sequence (P57717 whole entry, looked up, the tested form may be a part): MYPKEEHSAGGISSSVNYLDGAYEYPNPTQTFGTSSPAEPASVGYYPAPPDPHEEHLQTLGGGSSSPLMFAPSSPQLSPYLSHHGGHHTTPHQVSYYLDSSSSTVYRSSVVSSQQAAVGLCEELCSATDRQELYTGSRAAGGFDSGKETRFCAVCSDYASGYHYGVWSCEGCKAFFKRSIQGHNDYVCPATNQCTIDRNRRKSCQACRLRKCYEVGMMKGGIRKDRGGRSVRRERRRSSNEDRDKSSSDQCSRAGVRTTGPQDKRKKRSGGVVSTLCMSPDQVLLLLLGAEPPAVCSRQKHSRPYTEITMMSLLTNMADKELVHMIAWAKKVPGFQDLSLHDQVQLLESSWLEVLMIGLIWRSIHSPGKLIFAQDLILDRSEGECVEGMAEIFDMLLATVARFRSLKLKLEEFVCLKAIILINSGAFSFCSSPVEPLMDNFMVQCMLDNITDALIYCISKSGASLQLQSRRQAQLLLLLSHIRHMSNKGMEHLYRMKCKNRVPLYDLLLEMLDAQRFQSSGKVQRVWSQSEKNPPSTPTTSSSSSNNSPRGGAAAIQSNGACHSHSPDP
In short: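 HepG2 cells transiently transfected with a GAL4-UAS reporter and a chimeric zebrafish ER1-Gal4 construct, dosed 24 h. Reporter mRNA quantified by RT-PCR, labelling, HpaI digestion and capillary electrophoresis, relative to DMSO.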

[3] = target: chicken Estrogen Receptor (ERa), ESR1 (gene 396099) (UniProt P06212); experiment: ATG_chERa_XSP2: Attagene TRANS-FACTORIAL Multi-Species (XSP2) HepG2 Assay for chicken Estrogen Receptor (ERa) (AID 2283817);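 note: actives raise reporter signal above DMSO so AC50 reflects ER activation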
chicken Estrogen Receptor (ERa), ESR1 (gene 396099), sequence (P06212 whole entry, looked up): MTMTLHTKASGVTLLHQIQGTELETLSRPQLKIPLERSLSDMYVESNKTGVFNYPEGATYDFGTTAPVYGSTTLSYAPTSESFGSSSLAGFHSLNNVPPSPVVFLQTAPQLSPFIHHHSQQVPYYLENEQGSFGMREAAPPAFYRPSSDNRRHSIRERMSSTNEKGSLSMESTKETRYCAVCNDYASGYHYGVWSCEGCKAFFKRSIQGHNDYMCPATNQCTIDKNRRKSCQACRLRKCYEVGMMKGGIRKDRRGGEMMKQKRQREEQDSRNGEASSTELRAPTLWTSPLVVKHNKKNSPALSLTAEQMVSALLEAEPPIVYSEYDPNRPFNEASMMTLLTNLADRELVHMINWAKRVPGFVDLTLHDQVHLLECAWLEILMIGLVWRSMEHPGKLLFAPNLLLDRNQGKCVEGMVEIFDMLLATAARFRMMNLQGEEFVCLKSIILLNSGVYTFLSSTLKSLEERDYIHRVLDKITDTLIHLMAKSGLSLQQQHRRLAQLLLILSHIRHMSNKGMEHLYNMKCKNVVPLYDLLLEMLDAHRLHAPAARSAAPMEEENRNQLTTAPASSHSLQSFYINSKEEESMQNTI
Procedure: ATG_XSP2_multi-species_TRANS is a cell-based, multiplexed assay created by modifying the existing Attagene TRANS-FACTORIAL system to include a panel of nuclear receptors from some or all the following species: human (Homo sapiens), mouse (Mus musculus), frog (Xenopus laevis), zebrafish (Danio rerio), chicken (Gallus gallus), and turtle (Chrysemys picta). The ECOTOX-FACTORIAL format uses HepG2, a human liver cell line, with measurements taken at 24 hours after chemical dosing in a 24-well plate. Xsp2 included 3 nM 6-alpha-fluorotestosterone and 1.5 nM norgestrel to stimulate the androgen receptor.ATG_chERa_XSP2 is one of 29 assay components measured or calculated from the ATG_XSP2_multi-species_TRANS assay. It is designed to make measurements of mRNA induction, a form of inducible reporter, as detected with fluorescence intensity signals by Reverse transcription polymerase chain reaction (RT-PCR) and Capillary electrophoresis technology.The assay endpoint ATG_chERa_XSP2 was analyzed in the positive analysis fitting direction relative to DMSO as the negative control and baseline of activity. Using a type of inducible reporter, measures of mRNA for gain-of-signal activity can be used to understand the reporter gene at the transcription factor-level as they relate to the gene ER. Furthermore, this assay endpoint can be referred to as a primary readout, because this assay has produced multiple assay endpoints where this one serves a reporter gene function. To generalize the intended target to other relatable targets, this assay endpoint is annotated to the nuclear receptor intended target family, where the subfamily is steroidal.
Human liver HepG2 cells are transiently transfected with multiple reporter transcription units (MRTUs) in 6-well plates using FuGene 6 reagent (Roche; 3 ml FuGene/1 mg DNA). The MRTU constructs are regulated by a cis-regulating element (promoter). […] A major difference between the CIS and TRANS system is that in CIS activities of endogenous TFs are measured, whereas the TRANS assay evaluates changes in activities of exogenous, chimeric NR-Gal4 proteins. […] At the end of 24 hour incubation, total RNA was isolated using TriZol reagent (Invitrogen). The isolated RNA is then reverse-transcribed using oligo(dT) primer and Mo-MLV reverse transcriptase (Invitrogen) with DNAse I (Ambion) treatment for 30 min. The one-tenth of the produced cDNA was amplified by PCR using Taq DNA polymerase (Invitrogen) and two reporter sequence-specific primers. The PCR products were fluorescently labeled by primer extension with 6-arboxyfluorescein (6-FAM) 5'-labeled reporter sequence-specific primer (2 min at 95 C, 20 s at 68 C and 10 min at 72 C) and these products were digested with 5U of HpaI (New England Biolabs) for 2h at 37 C. The fragments were purified using Qiaquick PCR columns (Qiagen), analyzed on an ABI 3130xL genetic analyzer (Applied Biosystems) with peak positions identified by using a set of X-rhodamine (ROX)-labeled MapMarker1000 molecular weight standards (BioVentures). The raw capillary electrophoresis data was processed using Attagraph software (Attagene).

[4] = test system: zebrafish Estrogen Receptor (ER2a), gene 317734; experiment: ATG_zfER2a_XSP2: Attagene TRANS-FACTORIAL Multi-Species (XSP2) HepG2 Assay for zebrafish Estrogen Receptor (ER2a) (AID 2283818);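 note: hits raise reporter mRNA so AC50 reflects activation of zebrafish ER2a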
In short: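 HepG2 cells transiently transfected with GAL4-UAS reporter units and chimeric zebrafish ER2a-Gal4, exposed 24 h; medium contains 3 nM 6-alpha-fluorotestosterone and 1.5 nM norgestrel. Reporter mRNA quantified by RT-PCR, HpaI digestion, capillary electrophoresis; gain versus DMSO.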

[5] = test system: chicken Androgen Receptor (AR), gene 422165; experiment: ATG_chAR_XSP2: Attagene TRANS-FACTORIAL Multi-Species (XSP2) HepG2 Assay for chicken Androgen Receptor (AR) (AID 2283819);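 note: hits raise reporter mRNA above DMSO so potency is for activation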
In short: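 HepG2 cells transiently transfected with chicken AR–GAL4 chimeric reporter constructs, stimulated with 3 nM 6-alpha-fluorotestosterone plus 1.5 nM norgestrel, dosed 24 h. Reporter mRNA quantified by RT-PCR and capillary electrophoresis; gain of signal fitted versus DMSO.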

[6] = test system: frog Estrogen Receptor (ER), gene 398734; experiment: ATG_frER1_XSP2: Attagene TRANS-FACTORIAL Multi-Species (XSP2) HepG2 Assay for frog Estrogen Receptor (ER) (AID 2283821);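 note: hits raise reporter mRNA above DMSO baseline so potency means agonist or activator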
In short: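 HepG2, transient MRTU transfection, chimeric NR-GAL4/UAS reporters; 24 h compound exposure, 24-well. Readout: reporter mRNA via RT-PCR + capillary electrophoresis, fluorescence. Positive fit vs DMSO baseline.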

[7] = test system: zebrafish Estrogen Receptor (ER2b), gene 317733; experiment: ATG_zfER2b_XSP2: Attagene TRANS-FACTORIAL Multi-Species (XSP2) HepG2 Assay for zebrafish Estrogen Receptor (ER2b) (AID 2283823);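 note: fitted upward as reporter gain over DMSO so potency reflects activation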
In short: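 Transfect HepG2 with GAL4-UAS reporter constructs; dose chemicals, 24 h; isolate RNA, RT-PCR, FAM-label, HpaI digest; capillary electrophoresis. Gain-of-signal vs DMSO.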

[8] = test system: frog Androgen Receptor (AR), gene 399456; experiment: ATG_frAR_XSP2: Attagene TRANS-FACTORIAL Multi-Species (XSP2) HepG2 Assay for frog Androgen Receptor (AR) (AID 2283824);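 note: actives raise reporter signal above DMSO so AC50 reflects agonist-like induction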
In short: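 HepG2 cells transiently transfected with GAL4-UAS reporter units and frog (Xenopus laevis) AR-Gal4 chimera; reporter mRNA measured 24 h after dosing by RT-PCR and capillary electrophoresis. Gain of signal fitted relative to DMSO baseline.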

[9] = ATG_M_19_XSP2: Attagene TRANS-FACTORIAL Multi-Species (XSP2) HepG2 Assay for M32 Transcription Factor (Internal Marker) (AID 2283822)
Procedure: ATG_XSP2_multi-species_TRANS is a cell-based, multiplexed assay created by modifying the existing Attagene TRANS-FACTORIAL system to include a panel of nuclear receptors from some or all the following species: human (Homo sapiens), mouse (Mus musculus), frog (Xenopus laevis), zebrafish (Danio rerio), chicken (Gallus gallus), and turtle (Chrysemys picta). The ECOTOX-FACTORIAL format uses HepG2, a human liver cell line, with measurements taken at 24 hours after chemical dosing in a 24-well plate. Xsp2 included 3 nM 6-alpha-fluorotestosterone and 1.5 nM norgestrel to stimulate the androgen receptor.ATG_M_19_XSP2 is one of 29 assay components measured or calculated from the ATG_XSP2_multi-species_TRANS assay. It is designed to make measurements of mRNA induction, a form of inducible reporter, as detected with fluorescence intensity signals by Reverse transcription polymerase chain reaction (RT-PCR) and Capillary electrophoresis technology.This assay endpoint, ATG_M_19_XSP2, was analyzed in the positive analysis fitting direction relative to DMSO as the negative control and baseline of activity. […] Furthermore, this assay endpoint can be referred to as a secondary readout, because this assay has produced multiple assay endpoints where this one serves a background control function. […]

[10] = test system: zebrafish Androgen Receptor (AR), gene 100005148; experiment: ATG_zfAR_XSP2: Attagene TRANS-FACTORIAL Multi-Species (XSP2) HepG2 Assay for zebrafish Androgen Receptor (AR) (AID 2283825);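 note: hits raise reporter mRNA above DMSO so AC50 reflects agonist-type gain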
In short: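 Zebrafish AR–GAL4 chimera transiently expressed with GAL4-UAS reporter in HepG2 cells, co-stimulated with 3 nM 6-alpha-fluorotestosterone and 1.5 nM norgestrel; 24 h dosing, reporter mRNA read by RT-PCR/capillary electrophoresis versus DMSO.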

Measured: AC50

Oc1ccc2cc(SSc3ccc4cc(O)ccc4c3)ccc2c1
inactive: [1] | [2] | [5] | [6]
active: [2] 2.96 µM | [3] 2.29 µM and 634 nM | [4] 0.822 µM | [5] 40.7 µM | [7] 2.56 µM and 2.52 µM | [8] 26.3 µM

CCCCC(CC)COC(=O)c1ccc(O)cc1 (stereo unspecified)
inactive: [9] | [10]
active: [1] 53.2 µM | [2] 52.2 µM | [3] 6.15 µM | [4] 33.4 µM | [5] 51.9 µM | [6] 49.9 µM | [7] 16.3 µM

OCc1cccc(Oc2ccccc2)c1
active: [2] 37.7 µM | [3] 16 µM and 6.22 µM | [4] 23.5 µM and 14.7 µM | [6] 27 µM and 27.1 µM | [7] 46.5 µM and 12.4 µM
inactive: [2]

Clc1ccc(C(c2ccccc2Cl)C(Cl)Cl)cc1 (stereo unspecified)
active: [2] 4.61 µM and 12.7 µM | [3] 3.1 µM and 7.58 µM | [4] 2.3 µM and 2.61 µM | [6] 2.74 µM and 4.46 µM | [7] 2.37 µM and 1.97 µM

BrCc1cccc(Oc2ccccc2)c1
active: [2] 100 µM | [3] 27.5 µM and 21.5 µM | [4] 19.2 µM and 11.9 µM | [6] 7.78 µM and 26.9 µM | [7] 34.9 µM and 12.4 µM
inactive: [2]

O=c1c(O)c(-c2ccc(O)cc2)oc2cc(O)cc(O)c12
active: [1] 3.01 µM and 1.32 µM | [2] 1.68 µM and 954 nM | [3] 3 µM and 1.53 µM | [4] 1.61 µM and 981 nM | [5] 3.26 µM and 1.35 µM | [6] 2.48 µM and 1.49 µM | [7] 2.83 µM and 1.85 µM | [8] 2.89 µM and 1.82 µM

Cc1cc(=O)oc2cc(N(C)C)ccc12
inactive: [2] | [3] | [4]
active: [3] 31.4 µM | [4] 100 µM | [6] 19.2 µM and 27.6 µM | [7] 77.1 µM and 100 µM
